An excerpt weighted towards active compounds, which were near 2.2% of everything screened.
FUS yeast rescue = FUS proteinopathy suppression in yeast. S. cerevisiae FUS-expressing, growth rescue, OD600, 24 h. Potency, µM (doses to about 76.6 µM), hits mostly activators. 390,000 tested, 0.24% active. AID 1347120;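 note: plate controls were DMSO vehicle for no effect and reference control for full effect; nearly all actives have a fitted effect of over 55% in size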
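S. cerevisiae expressing FUS from galactose induction served as the toxicity model. Growth after 24hr at 30C, read as absorbance at 600 nm, indicates suppression of toxicity; compounds dosed at several concentrations.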
Mito fusion yeast = mitochondrial division inhibition or fusion activation; Potency, µM (top dose mostly 46.1 µM), without a hit: at the highest dose growth rescue (activation), most hits filed as activators; S. cerevisiae fusion-defective mutant growth rescue, CellTiterGlo 48 h; 320,000 tested, 0.23% active; note: % of control where 0% means no effect; nearly all actives have a fitted effect of over 45% in size
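Temperature-sensitive fusion-defective S. cerevisiae (e.g. fzo1-1, mgm1-5) were grown with compound in YPEG medium (3% ethanol, 3% glycerol) for 48 hours at 37C. Growth rescue was measured as viability by CellTiterGlo luminescence after 10 minutes at ambient.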
aSyn rescue = inhibitors of alpha-synuclein toxicity in yeast | AID 652106 | Yeast expressing alpha-synuclein, growth rescue, BacTiter-Glo, 24 h | Potency, µM (series often up to 46.1 µM), inactives show at the top dose growth rescue (activation), actives largely listed as activators | 370,000 tested, 0.14% active; note: % of control where 0% means no effect; nearly all actives have a fitted effect of over 65% in size
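Galactose-induced alpha-syn yeast (OD600=0.02, raffinose-pregrown) + pinned cpd, 24 hr, 30 deg C; growth by BacTiter-Glo luminescence. Growth restoration scores as activation.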
TDP-43 yeast inh = inhibitors of TDP-43 toxicity in yeast. TDP-43 expressing yeast growth rescue, BacTiter-Glo, 24 h. Potency, µM (series often up to 46.1 µM), without a hit: at the top dose growth rescue (activation), actives largely listed as activators. 410,000 tested, 1.8% active. AID 652104; note: % of control where 0% means no effect; nearly all actives have a fitted effect of over 50% in size
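Yeast expressing TDP-43 (pregrown in raffinose, seeded at OD600=0.02 in galactose medium) exposed to compounds 24 hr at 30 deg C. Growth read by BacTiter-Glo luminescence; rescue of toxicity appears as increased signal.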
Abeta yeast res = compounds reversing amyloid beta toxicity in yeast; yeast expressing A-beta42, growth rescue, OD600, 48 h; response scale: 0% DMSO, 100% iron-clioquinol control; Potency, µM (titrated, usually from 46.1 µM), usual class: activators; 410,000 tested, 0.063% active; note: nearly all actives have a fitted effect of over 55% in size
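Growth rescue measured by 600 nm absorbance after 48 h yeast culture at 30 C with compound. Values normalized between DMSO and an equimolar ferric chloride plus clioquinol control.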
Starred values were filed as active, the others as inactive; i = inactive; ? = inconclusive; · = no result given. Calls come from the whole dose curve; as a rule, active = well fitted curve in the direction sought with a large enough effect; inconclusive = small, poorly fitted or top-dose-only effect, or another doubt; inactive = no such curve, though single readings can be large; an effect the other way counts as inactive or inconclusive. Potency is the fitted concentration of half-maximal effect.

SMILES | FUS yeast rescue | Mito fusion yeast | aSyn rescue | TDP-43 yeast inh | Abeta yeast res
Cc1ccccc1CN1CCCCC(NC(=O)c2c(F)cccc2F)C1=O (stereo not drawn) | i | · | · | · | ·
Cc1cc2nc3c(nc2cc1C)C1(C(=O)O)CCC3(C)C1(C)C (stereo not drawn) | i | 0% | 11% | 20µM* | i
CCN1C(=O)[C@H]2[C@@H](c3ccc(-c4cccc(Cl)c4)cc3)N[C@@](Cc3ccccc3)(C(=O)OC)[C@H]2C1=O | 14µM* | 23% | 16% | 3% | i
COc1cccc2cc(-c3nc4ccccc4o3)c(=O)oc12 | i | 0% | 3.2µM* | 3.2µM* | i
Cc1c(CCNC(=O)c2ccco2)sc2nc(-c3ccc(F)cc3)nn12 | i | · | · | ? | i
CCC1CCc2c(sc(N)c2C(N)=O)C1 (stereo not drawn) | · | · | -10% | 3% | i
CC1(C(=O)NS(=O)(=O)c2ccc(C#N)cc2)CCN1C(=O)C1(c2ccc(Cl)cc2)CCC1 (stereo not drawn) | i | · | -4% | 24% | i
CCOC(=O)N1CCC(NC(=O)c2ccc3c(c2)N(Cc2ccc(F)cc2)C(=O)c2ccccc2S3(=O)=O)CC1 | 25µM* | · | · | -17% | i
COc1cc2c(cc1OC)CN(C(=O)Nc1ccccc1Cl)CC2 | i | 26% | 6% | 11µM* | i
Cc1ccc(CNC(=O)c2cc(Sc3ccc(F)cc3F)nc3ccccc23)cc1 | i | · | · | -3% | i
CC(C)(C)c1ccc2c(c1)OC(C(=O)N/N=C\c1ccccn1)CO2 (stereo not drawn) | · | 16µM* | 14µM* | ? | ?
COC(=O)[C@]12C[C@H](CC(=O)NCCc3ccccc3OC)C(=O)N(Cc3cccc4ccccc34)C1=C[C@H](COCc1ccccc1)O[C@@H]2C | 16µM* | · | · | · | ·
COc1cc2ncc3c(-c4ccccc4)nn(-c4ccc(C)cc4)c3c2cc1OC | i | · | · | 7.1µM* | i
COc1ccc(NC(=O)CCS(=O)(=O)c2ccccc2Cl)cc1S(=O)(=O)Nc1ccc(Cl)cc1 | 32µM* | -3% | -3% | -2% | i
COc1cc(-c2coc3c(C(=O)NCc4ccccc4)cccc23)ccc1O | ? | · | 4% | 13µM* | i
Cc1ccc(-c2cc(C(=O)NN=Cc3cc(Br)ccc3O)[nH]n2)cc1C | i | · | · | · | ·
C=C(C)COc1ccc(-c2ncncc2-c2ccc(Br)cc2)c(O)c1 | i | -20% | -11% | 8% | i
OCCCCC#Cc1c(-c2ccsc2)sc2ccccc12 | i | -26% | -34% | 14µM* | i
COc1ccc(NCc2ccccc2-c2nnc(-c3ccccc3)o2)cc1Cl | i | · | · | ? | i
CN(c1ccccc1)S(=O)(=O)c1ccc(NC(=O)c2ccccc2)cc1 | · | 22µM* | 11% | 15% | i
Cc1cccc(NC(=O)c2ccc(COc3ccc(Cl)cc3Cl)o2)n1 | ? | 5% | -5% | 18µM* | i
CSc1nc2ccc(NS(=O)(=O)c3cccc(Cl)c3Cl)cc2s1 | ? | 35µM* | -17% | 32µM* | i
CCCc1cnc(N2CCN(C(=O)c3ccccc3)CC2)nc1 | i | -7% | 7% | 11µM* | i
Cc1ccc(Nc2nc(Cl)c(C=O)s2)cc1Cl | i | -10% | -2% | 3% | i
CCCn1c(-c2cccc(Br)c2)nc2ccccc21 | i | · | · | 26% | i
SMILES | FUS yeast rescue | Mito fusion yeast | aSyn rescue | TDP-43 yeast inh | Abeta yeast res
COc1ccccc1C(C[N+](=O)[O-])c1c[nH]c2ccccc12 (stereo not drawn) | i | 19% | ? | 20µM* | i
CCc1c(C)nc2ncnn2c1NC1CCCc2ccccc21 (stereo not drawn) | i | -10% | 8% | 22% | 13µM*
C[C@H]1COc2c3ccccc3nn21 | i | · | · | · | ·
COC(=O)C1CN(CC(C)C)CCS(=O)(=O)N1Cc1cccc(Cl)c1 (stereo not drawn) | i | · | · | · | ·
CC(=O)c1ccc(Nc2nc(C)cc(C)n2)cc1 | i | 0% | -2% | 10% | i
COCC#Cc1cnc2c(c1)C(=O)N([C@H](C)CO)C[C@H](C)[C@@H](CN(C)S(=O)(=O)c1ccccc1)O2 | i | · | 1% | 0% | i
CCOC(=O)c1c(C)[nH]c(C(=O)OC(C(=O)N(C)C)c2ccccc2)c1C (stereo not drawn) | · | · | -1% | · | ·

High-throughput results deposited in PubChem by National Center for Advancing Translational Sciences (NCATS).
